Six1-Eya2 blk = inhibitors of human Six1/Eya2 interaction. Q15475+O00167. AlphaScreen GST-Six1/His-Eya2 binding, biochemical; hits give low values. activity change, % (concentration not given with the values). 0.56% of 360,000 active; in the data active = activity change below about -65%; inconclusive = mostly about -30% to -63%
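AlphaScreen luminescence read after one hour at 37 °C in darkness. Pin-transferred compounds met GST-Six1 and His-Eya2 protein (5X stock 250 nM/500 nM) plus glutathione donor and Ni-chelate acceptor beads (5X, 50 ug/mL).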
CtBP-E1A inh = inhibitors of CtBP/E1A interaction; AlphaScreen GST-E1A/His-CtBP binding, 1536-well; hits give low values; activity change, % (no concentration beside the values); 0.49% of 340,000 active; AID 651724; in the data active = activity change below about -65%; inconclusive = mostly about -30% to -63%
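GST-E1A and His-tagged CtBP (125 nM each as 5X stock) were preincubated with pin-transferred compound for 2 h at 37 °C in the dark, then glutathione donor and nickel acceptor beads were added for 1 h before AlphaScreen reading.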
Gal4-VP16 FLuc = Gal4-VP16 reporter inhibition counter-screen. Drosophila S2 Gal4-VP16 UAS-luciferase, luminescence, 20 h. Potency, µM (series often up to 53.6 µM), actives largely listed as inhibitors. 3.5% of 310,000 active. AID 2546;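 note: Gal4-VP16 expression switched on by copper sulfate through the metallothionein promoter; nearly all actives have a fitted effect of over 50% in size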
MBNL1-CUG inh = blocks human MBNL1 binding to CUG repeat RNA | TR-FRET MBNL1-His/biotin-(CUG)12 binding, 665/545 ratio | Potency, µM (highest dose often 57.5 µM), most hits filed as inhibitors | 0.036% of 280,000 active | AID 2675; active = well fitted inhibition curve with a large enough effect in the signal ratio, with a control signal flat, not every such curve was filed as active; inconclusive = small, poorly fitted or top-dose-only effect, or effect the other way, or a change in a side signal; inactive = no such curve, though single readings can be large or run the other way; the % refers to the signal ratio
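TR-FRET between His-tagged MBNL1 and biotin-(CUG)12 RNA, detected with Tb anti-His antibody (0.055 ng/ul) and streptavidin-XL665 (5 nM), 60 min at room temperature. Compounds titrated 92 nM to 58 uM; 665/545 nm ratio normalized to buffer and complex controls.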
RORgamma inh = blocks mouse ROR gamma transcriptional activity. AID 2551. Drosophila S2 Gal4-RORgamma UAS-luciferase reporter, 20 h. Potency, µM (top dose mostly 53.6 µM), most hits filed as inhibitors. P51450. 5.4% of 310,000 active; note: nearly all actives have a fitted effect of over 60% in size
Target sequence (P51450 whole entry, looked up, the tested form may be a part): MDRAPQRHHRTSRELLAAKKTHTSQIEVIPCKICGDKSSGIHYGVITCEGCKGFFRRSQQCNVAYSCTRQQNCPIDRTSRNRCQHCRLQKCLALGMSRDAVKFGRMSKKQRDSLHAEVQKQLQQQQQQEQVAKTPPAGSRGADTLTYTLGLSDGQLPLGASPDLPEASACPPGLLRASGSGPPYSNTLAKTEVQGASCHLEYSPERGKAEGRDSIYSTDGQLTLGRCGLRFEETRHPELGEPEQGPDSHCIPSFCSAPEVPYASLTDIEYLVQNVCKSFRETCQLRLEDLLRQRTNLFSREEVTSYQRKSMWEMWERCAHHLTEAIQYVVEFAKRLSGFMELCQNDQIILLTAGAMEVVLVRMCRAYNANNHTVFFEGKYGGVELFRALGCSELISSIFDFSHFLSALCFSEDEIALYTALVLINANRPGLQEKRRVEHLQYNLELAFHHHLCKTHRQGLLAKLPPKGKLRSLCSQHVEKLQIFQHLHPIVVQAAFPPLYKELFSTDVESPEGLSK
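Stably transfected Drosophila Schneider cells are the test system, with ROR gamma fused to Gal4 and luciferase under UAS control; luminescence is read after 20 hr of 700 uM copper sulfate induction at ambient temperature.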
CBFb-RUNX1 inh = blocks binding between human CBF-beta and RUNX1 | Q01196+Q13951 | AlphaScreen CBFb-His/RUNX1-biotin binding, biochemical | Potency, µM (titrated, usually from 59.8 µM), actives largely listed as inhibitors | 230,000 tested, under 10 active | AID 1477
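AlphaScreen proximity signal reports loss of binding between His-tagged CBF-beta and biotin-labelled RUNX1, each at 30 nM. Proteins are pre-associated for 20 minutes, compounds added for 15 minutes, then beads for 90 minutes, all at ambient temperature.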
Numbers stand for hits; – = inactive; ? = inconclusive; · = no result given; [ ] = remark or other dose. A selection: hits, their analogues and other compounds. The true share with any hit is near 5.5%. Unless noted, calls come from the whole dose curve; as a rule, active = well fitted curve in the direction sought with a large enough effect; inconclusive = small, poorly fitted or top-dose-only effect, or another doubt; inactive = no such curve, though single readings can be large; an effect the other way counts as inactive or inconclusive.

SMILES | Six1-Eya2 blk | CtBP-E1A inh | Gal4-VP16 FLuc | MBNL1-CUG inh | RORgamma inh | CBFb-RUNX1 inh
CCC[C@H](NC(=O)[C@H](CC(C)C)N(C)C(=O)CNC(=O)[C@@H](NC(=O)[C@H](Cc1ccccc1)NC(=O)[C@H](CCCCN)NC(=O)[C@@H](N)CC(=O)O)C(C)C)C(N)=O | · | · | – | · | – | –
O=C(NCCN1CCOCC1)c1cc([N+](=O)[O-])cc([N+](=O)[O-])c1 | – | – | – | ? | – | ·
CSC(=S)N/N=C/c1ccc(Br)cc1 | – | – | 1.8µM | – | 0.32µM | –
CC(C)NC(=S)NC(=O)c1ccc(Cl)cc1Cl | – | – | 10µM | · | 8.9µM | –
CCOC(=O)c1ccc(Nc2ncnc3ccccc23)cc1 | – | – | – | – | ? | –
Cc1ccc(S(=O)(=O)CC(=O)Nc2nccs2)cc1 | – | – | · | · | · | ·
CCN(C(=O)CSc1nnc(C)n1-c1ccc(C)cc1)c1c(N)n(Cc2ccccc2)c(=O)[nH]c1=O | – | – | · | · | · | ·
CN1CCN(C(=O)C2Cc3c(-c4cccc(F)c4)ccnc3O2)CC1 (configuration not stated) | – | – | · | · | · | ·
CC(C)CC(=O)NC(=S)N1CCN(c2ccc([N+](=O)[O-])cc2Cl)CC1 | – | – | ? | ? | 3.5µM | –
Cc1ccc(CNS(=O)(=O)c2cn(C)c(=O)n(C)c2=O)cc1 | – | – | – | – | – | ·
C=C(C)Cn1c(-c2ccccc2)nc2ccccc21 | – | – | ? | – | 14µM | –
Cc1cc(N2CCN(c3ccccc3)CC2)nc(-n2nc(C)cc2C)n1 | – | – | 1.26µM | – | 0.282µM | –
CC(=O)Oc1ccccc1-n1c(C)nc(=O)c(-c2ccccc2)c1C | – | – | – | – | – | –
COc1cc(OC)cc(-c2nnc3n2N=C(c2ccc(OC)c(OC)c2)CS3)c1 | · | · | – | · | – | –
N/C(=N\OC(=O)c1cc([N+](=O)[O-])ccc1Cl)c1ccccn1 | – | – | ? | ? | 3.98µM | –
CC(=O)/C(=N\Nc1ccccc1Cl)Sc1nnc(-c2ccccc2)n1-c1ccccc1 | – | – | ? | – | 10µM | –
Cc1ccccc1/C=N/NC(=O)Cc1ccc(Cl)cc1 | – | – | – | – | – | –
COc1ccc(C(=O)N2N=C(c3ccccc3)CC2(O)C(F)(F)F)cc1 (configuration not stated) | – | – | –[10 µM] | – | 16µM | –
CCCc1[nH][nH]c(=O)c1C(c1cccc(Cl)c1)C(C#N)C#N (configuration not stated) | – | – | – | – | – | –
O=C(NCc1ccco1)C1CC2CCC1C2 (configuration not stated) | -70 | ? | – | – | – | –
Cc1ccnc(Nc2nc(-c3ccc(O)cc3O)cs2)c1 | – | – | 2.2µM | – | 0.71µM | ·
CCN1CNC(=S)N(C(C)c2ccccc2)C1 (configuration not stated) | – | – | 12.6µM | – | 10µM | –
CC(C)c1ccccc1NC(=O)COc1ccc(C(=O)NCCc2ccccc2)cc1 | – | – | 18µM | – | ? | –
CC(=O)C1C(=O)C=C(c2cccs2)CC1c1ccccc1 (configuration not stated) | – | – | – | ? | 13µM | –
CC(=O)OC1CC(O)C(C)(C)C2CC(OC(C)=O)[C@]3(C)C(CC[C@@]4(C)C(c5ccoc5)OC(=O)C5OC534)[C@]12C (some centres not stated) | · | · | – | · | – | ·
SMILES | Six1-Eya2 blk | CtBP-E1A inh | Gal4-VP16 FLuc | MBNL1-CUG inh | RORgamma inh | CBFb-RUNX1 inh
COCC(=O)N1CCc2nc(-c3ccccc3)c3c(c2C1)CO[C@@H](C)C3 | · | · | · | · | · | –[13.1 µM]
CCOc1ccccc1NC(=O)c1c(NC(=O)CCC(=O)O)sc2c1CCCCC2 | – | – | ? | – | 10µM | –
COc1cccc(C2C(C(C)=O)=C(O)C(=O)N2CCc2c[nH]c3ccccc23)c1 (configuration not stated) | – | – | – | – | 112µM | –
Cc1ccc(/C=N/Nc2nnc(Cl)c3ccccc23)cc1 | – | – | 12.6µM | –[11.5 µM] | 3.16µM | –
Oc1ccc(-c2csc(Nc3ccccn3)n2)cc1O | – | · | 6.3µM | – | 5.6µM | ·
Nc1cccc2nc3ccccc3cc12 | – | – | ? | ? | 14µM | –
CCCCOc1ccc(-c2nc(/C=N/c3nccs3)c(O)o2)cc1 | – | – | – | – | ? | –
OCCCNC(=S)Nc1ccc(Oc2ccccc2)cc1 | – | – | ? | · | – | –
CCOc1ccc(C(=O)Nc2ccccc2-c2ccccc2)cc1Cl | – | – | – | – | – | –
CC(C)(C)c1ccc(/C=C/C(=O)c2ccc(NC3=NCCCS3)cc2)cc1 | – | – | 5.6µM | – | ? | –
O=[N+]([O-])c1ccccc1/C=C/C=N/n1c(-c2ccc(Cl)cc2)n[nH]c1=S | – | – | – | – | 8.9µM | –
CCn1cc(CN2CCC(n3nccc3NC(=O)c3cccc(F)c3)CC2)cn1 | – | – | – | – | – | ·
Cc1ccc(C(=O)CC(=O)COc2ccc(Cl)cc2)cc1 | – | – | 10µM | – | 12.6µM | –
CCCCCCCCN1C(=O)[C@H](CC(=O)NCCC(C)C)C[C@@]2(C(=O)OCC)CCCC=C12 | – | – | · | · | · | ·
COc1ccccc1NC(=S)NC(=O)CCc1ccccc1 | – | – | 10µM | – | 12.6µM | ·
COc1ccccc1C(=O)NC(=O)COC(=O)CCNS(=O)(=O)c1ccccc1 | – | – | · | · | · | ·
CCN(Cc1ccccc1)C(=O)c1oc2ccc(S(=O)(=O)N3CCOCC3)cc2c1C | – | – | – | – | – | ·
O=C(Nc1ccc(-c2nc3ccc(NC(=O)c4cccs4)cc3[nH]2)cc1)c1cccs1 | – | – | ? | – | 13µM | ?
Cc1ccc(C(=O)NCCc2ccccc2)cc1 | – | · | 4µM | – | 4.5µM | ·
Cn1nc(CC(=O)Nc2ccc3c(c2)OCCO3)c2ccccc2c1=O | – | – | 7.94µM | – | – | –
C=C[C@H]1C(C(=O)OCC)=CC[C@@H](c2ccccc2)N1S(=O)(=O)c1ccc(C)cc1 | – | – | · | · | · | ·
Cc1cc(C(=O)CCl)c(C)n1Cc1ccco1 | – | – | 18µM | · | 7.9µM | –
COCCCNC(=S)NNC(=O)Cn1nc(C)c(Br)c1C | – | – | 11.2µM | ? | 3.16µM | –
Cc1cc(C)nc(NS(=O)(=O)c2ccc(NC(=O)c3ccccc3Br)cc2)n1 | – | – | · | · | · | ·
CC(C)c1ccc(NC(=S)NC2CCN(Cc3ccccc3)CC2)cc1 | – | – | ? | – | 16µM | –
SMILES | Six1-Eya2 blk | CtBP-E1A inh | Gal4-VP16 FLuc | MBNL1-CUG inh | RORgamma inh | CBFb-RUNX1 inh
CN(C)c1ccc(/C=N/N2CCN(Cc3ccccc3Cl)CC2)cc1 | – | – | – | – | – | ·
CC1CN(C(=O)c2ccc(NS(=O)(=O)c3ccc(F)c(F)c3)cc2)CC(C)O1 (configuration not stated) | – | – | · | · | · | ·
Cc1cc(-c2nnc(SCCC(=O)Nc3ccccc3)o2)no1 | – | – | ? | – | 14.1µM | ·
c1ccc(-c2noc(-c3ccno3)n2)nc1 | – | · | – | · | – | –
Nc1nc2ccc(S(=O)(=O)N3CCCCC3)cc2s1 | – | – | ? | – | 13µM | –
CC(/C=N/NC(=S)Nc1cccc(S(=O)(=O)N(C)C)c1)c1ccccc1 (configuration not stated) | – | – | – | · | – | –
